PubChem BioAssay AID1851 (National Center for Advancing Translational Sciences (NCATS), 2009)
About 2,600 (16%) of roughly 16,000 compounds were called active. Inconclusive results (about 20%) are left out. Calls come from the whole dose curve; as a rule, active = well fitted curve in the direction sought with a large enough effect; inconclusive = small, poorly fitted or top-dose-only effect, or effect the other way; inactive = no such curve, though single readings can be large or run the other way. These entries were drawn from the full list.

Biological target: Cytochrome P450 2D6 (Homo sapiens) (UniProt P10635)
Sequence (P10635 whole entry, looked up): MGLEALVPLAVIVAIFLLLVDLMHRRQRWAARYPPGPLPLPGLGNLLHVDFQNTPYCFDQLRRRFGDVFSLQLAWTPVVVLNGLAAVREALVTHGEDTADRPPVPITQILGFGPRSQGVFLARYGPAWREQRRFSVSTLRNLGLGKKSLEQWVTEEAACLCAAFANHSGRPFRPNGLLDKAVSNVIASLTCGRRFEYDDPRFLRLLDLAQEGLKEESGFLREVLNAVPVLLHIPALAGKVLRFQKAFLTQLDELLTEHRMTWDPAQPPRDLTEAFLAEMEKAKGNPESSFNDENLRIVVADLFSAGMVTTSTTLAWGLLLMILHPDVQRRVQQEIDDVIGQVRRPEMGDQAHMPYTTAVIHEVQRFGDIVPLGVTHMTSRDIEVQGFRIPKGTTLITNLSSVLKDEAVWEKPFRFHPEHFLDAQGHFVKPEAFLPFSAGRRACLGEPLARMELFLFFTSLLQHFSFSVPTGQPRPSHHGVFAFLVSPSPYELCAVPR
Assay: Cytochrome panel assay with activity outcomes
Settings: recombinant CYP, pro-luciferin dealkylation, luminescence, p450-cyp2d6; series mostly up to 57.1 µM
% is set by controls: 0 for no effect and ±100 for the full control effect.

AC50, inactive:
CCOC(=O)c1[nH]c(C)c(/C(O)=C2\C(=O)C(=O)N(CCN3CCOCC3)C2c2cccs2)c1C (stereo unspecified), O=C(N/N=C/c1c[nH]c2ccccc12)c1cc(-c2ccc(-c3ccccc3)cc2)n[nH]1, COC(=O)c1ccc(NC(=O)c2cc3sccc3n2C)cc1, N[C@@H](COP(=O)(O)O)C(=O)O, O=C1NC(O)=NC1(c1ccccc1)c1ccccc1, CCNc1ncc2nc(C)c(=O)n(C3CC3)c2n1, CCOc1cc(C2NN=C(c3ccccc3)S2)ccc1OCc1ccccc1Cl (stereo unspecified), Cc1ccc(NC(=O)C2CCN(S(C)(=O)=O)CC2)cc1, COC(=O)c1ccccc1N/C=C1\CCc2c(c(C)nn2-c2ccccn2)C1=O, O=c1c(-c2ccc(F)cc2)nc2cnc(N3CCNCC3)nc2n1C1CC1, COC(=O)[C@@H](NC(=O)Nc1ccc(C(C)=O)cc1)C(C)C, COc1ccc(-n2c(C)nn(C)c2=O)cc1, CC(C)NC[C@@H](O)COc1ccc(CCOCC2CC2)cc1, NC(=NCCC[C@H](N)C(=O)O)NO, COC(=O)[C@@]1(Cc2ccc(OC)cc2)[C@@H]2[C@@H](CC(=O)[C@H]2CC(=O)C(=O)N(C)C)CN1C(=O)c1ccccc1, CCOC(=O)CSc1n[nH]c(-c2cccnc2)n1, CO/N=C/c1ccc(N2CCN(C(=O)c3ccc(Cl)cc3Cl)CC2)c([N+](=O)[O-])c1, Cc1ccc(NCCC(=O)c2ccc(Cl)cc2)cc1, Cc1nn(C)cc1C(C(=O)NC1CCCCC1)N(C(=O)Cc1cccs1)c1ccc(C(C)C)cc1 (stereo unspecified), C[C@@H](C(=O)NCc1cccc2ccccc12)[C@H]1C[C@]1(C)[C@H](NC(=O)OCc1ccccc1)c1ccccc1, CCCC(=O)Nc1nc(-c2ccc3c(c2)CCN3S(C)(=O)=O)cs1, CC1CCN(c2cc(N3CCC(C)CC3)c([N+](=O)[O-])cc2/C=C(\C#N)c2nn(-c3ccccc3)c(N)c2C#N)CC1, Cc1ccc(COn2c(-c3ccc(Cl)cc3)nc3ccc([N+](=O)[O-])cc32)cc1, COc1ccc(OC)c(NC(=O)C(CC(=O)O)NCc2ccco2)c1 (stereo unspecified), Cc1ccc(OCC(=O)Nc2ccc(S(=O)(=O)Nc3onc(C)c3C)cc2)cc1, CCNc1ncc2nc(-c3ccc(OC)cc3)c(=O)n(Cc3cccs3)c2n1, CN(C)/C=N/c1ncc(C(=O)c2ccc3ccccc3c2)s1, COCc1cc(=O)[nH]c2cc(NC(=O)C(F)(F)F)c(C)cc12, CN(C)c1ncc2nc(-c3ccc(F)cc3)c(=O)n(C)c2n1, Brc1ccc(/C=C/C=N/Nc2nc3ccccc3s2)cc1, O=C(CN1C(=O)C2C3C=CC(C3)C2C1=O)Nc1ccc(C(=O)O)cc1 (stereo unspecified), CCOc1ccc(-c2nn(-c3ccccc3)cc2/C=C2\SC(N)=NC2=O)cc1C, O=C(O)c1cccnc1SCC(=O)N1CCCCCC1, CC(=O)N1CC(=O)N(OCc2ccccc2)C1c1ccc(Cl)cc1Cl (stereo unspecified), COCCn1c(=O)cnc2cnc(Oc3cccc(Cl)c3)nc21, Cc1ccc2cc(CCNC(=O)c3ccc(Br)o3)c(=O)[nH]c2c1, COC(=O)c1sccc1NC(=O)c1cc(-c2cc(C)ccc2C)nc2ccccc12, COc1cc2nc(N3CCN(C(=O)c4ccco4)CC3)nc(N)c2cc1OC, C=CCSc1nc(NC)c2sccc2n1, COC(=O)c1ccc(Oc2nc(N(C)C)nc(N3CCOCC3)n2)cc1, CCOC(=O)c1c(NC(=O)c2c(Br)cnn2C)c(C#N)nn1-c1ccccc1, Cc1nc(NS(=O)(=O)c2ccc(Br)cc2)c2c3c(sc2n1)CCC3, COc1ncc2nc(CCc3ccccc3)c(=O)n(-c3ccccc3)c2n1, COC(=O)C1=C(C)NC(C)=C(C(=O)OC(C)C)C1c1cccc2nonc12 (stereo unspecified), CC1=C(C(N)=O)C(c2ccccn2)n2nc(SCc3ccccc3Cl)nc2N1 (stereo unspecified), CCOC(=O)Cc1csc(NC(=O)c2c(-c3c(Cl)cccc3Cl)noc2C)n1, O=c1onc2cnc3ccccc3n12, O=C(COc1ccc(/C=N/NC(=O)c2ccccc2)cc1)Nc1ccc([N+](=O)[O-])cc1, Cc1ccc(C)c(/C(O)=C2/C(=O)C(=O)N(CCN3CCOCC3)C2c2ccco2)c1 (stereo unspecified), COc1ccc(/C=C/C(=O)NCc2cn(C)nc2C)cc1COc1ccc(Br)cc1, O=C1c2ccc3c4c(ccc(c24)C(=O)N1c1ccc2ccccc2c1)CC3, c1ccc2cc(-c3csnn3)ccc2c1, COc1ccc(-c2nc3cnc(N(C)C)nc3n(C[C@H]3CCCO3)c2=O)cc1, CC1(C)CC(=O)C(CCCN2C(=O)c3ccccc3C2=O)C(=O)C1, CCC(=O)NC(=S)Nc1ccc(NC(=O)COc2ccc(Cl)cc2Cl)cc1, FC(F)(F)c1nnc2c(Sc3ccc(Cl)cc3)nc3ccccc3n12, C[n+]1ccc(/C=C/c2ccc(Br)cc2)cc1, COc1ccccc1/C=N/NC(=Nc1ccc(C)cc1)c1nc2ccccc2s1, Nc1nc2c(ncn2COCCO)c(=O)[nH]1, CS(=O)(=O)N1CCC2(CC1)CN(c1ccc(-c3ccccc3)cc1)C2, Cn1cccc1C(=O)N1CCC2(CCN(Cc3ccncc3)CC2)CC1, COc1ccc2cc3cc(C(=O)Nc4ccc5c(c4)OCO5)oc3nc2c1, Cn1c(C(F)(F)F)nc2c(=O)oc3ccccc3c21, CCOc1cc(/C=C2/SC(=O)N(CC(=O)N3CCc4ccccc4C3)C2=O)ccc1OCC(=O)O, Cc1ccc(Oc2cc(N3CCOCC3)nc(-c3ccccc3)n2)cc1, CNc1c2c(nn1C)CCCC2

AC50, active:
CCOC(=O)c1c(NC(=O)CSc2nnc(C)s2)sc2c1CCCCC2 7940 nM, O=C(c1ccco1)N1CCC2(CCN(Cc3nccs3)CC2)CC1 1000 nM, O=C1CC2(CCCC2)CC(=O)N1CCCCNC[C@H]1COc2ccccc2O1 5010 nM, COc1ccccc1CNc1ncncc1-c1ccccc1C(F)(F)F 2000 nM, O=C1C2=C(NC(=S)NC2c2ccc(Cl)cc2)NC(c2ccc(Cl)cc2)N1c1ccc(Cl)cc1 (stereo unspecified) 15800 nM, CC(C)OC(=O)CN1CCN(C2c3ccccc3-c3ccccc32)CC1 251 nM, CNc1ccnc(-c2ccccc2CN(C)C)n1 39.8 nM, Clc1ccc2c(N3CCC(CCC4CCN(c5ncnc6cc(Cl)ccc56)CC4)CC3)ncnc2c1 794 nM, O=c1[nH]c2ccccc2n1CCCN1CCN(C(c2ccccc2)c2ccccc2)CC1 794 nM, O=C(c1ccc(F)cc1)C1CCN(CCCCc2ccccc2)CC1 12.6 nM, O=S(=O)(N/N=C\c1ccc2c(c1)OCO2)c1ccc(Cl)cc1 7940 nM, COc1ccccc1CN1CC[C@@]2(CCCN(C(=O)c3ccco3)C2)C1 501 nM, COc1ccc2c(c1)N(CC[C@H]1CCCCN1C)c1ccccc1S2 50.1 nM, O=C(NCCc1ccccc1)N1c2ccccc2Sc2ccccc21 20000 nM, COC(=O)c1ccc(N2CCN(CC(=O)c3ccc(-c4ccccc4)cc3)CC2)c([N+](=O)[O-])c1 12600 nM, C/C(=C\c1ccc(C(=O)O)cc1)c1ccc2c(c1)C(C)(C)CCC2(C)C 12.6 nM, CCN(CC)CCCCCCCCOC(=O)c1cc(OC)c(OC)c(OC)c1 31600 nM, Cc1cc(Br)cc(C)c1OCCCCN(C)C 2000 nM

activity, negative = inhibition, inactive:
O=C(O)CC12C[C@H]3C[C@@H](CC(O)(C3)C1)C2 1.29% [at 11.4 µM], NS(=O)(=O)c1ccc(N=Nc2ccc(O)c(C(=O)O)c2)cc1 -7.58% [at 11.4 µM], Cc1ccc(S(=O)(=O)N=Nc2c(O)[nH]c3cc(O)c(C(=O)O)cc23)cc1 6.63% [at 11.4 µM], Nc1ncnc2nc(N3CCN(CCO)CC3)[nH]c12 6.88% [at 11.4 µM], CO[C@@H]1COC(=O)[C@H]2CCCN2C(=O)[C@@H](C)COC(=O)[C@H](COCc2ccccc2)NC(=O)C/C=C\[C@H]1C 1.71% [at 11.4 µM], COC(=O)C/C=C\[C@@H](C)[C@@H](/C=N\OC[C@@H](C)[C@H](OCc1ccccc1)C(C)C)OC -9.09% [at 11.4 µM], CC1=N[C@@](C)(COC(=O)[C@]2(C)N[C@](C)(CO)CO2)COC1=O 10% [at 11.4 µM], OCCn1cnc2c(SCc3ccccc3)ncnc21 -0.741% [at 11.4 µM], O=C(O)/C=C\C(=O)Nc1ccc2c(c1)C(=O)c1cc(F)ccc1-2 -18.3% [at 11.4 µM], CC(C)(Oc1ccc(CCNC(=O)c2ccc(Cl)cc2)cc1)C(=O)O 4.92% [at 25.6 µM], COC(=O)C[C@@H]1O[C@H]1[C@H](C)[C@@H](OC)C(C)C 5.88% [at 11.4 µM], NCC[C@H](N)C(=O)O 6.66% [at 11.4 µM]
